# PubChem BioAssay (NCATS)
# Records with an inconclusive call do not appear. Calls of active or inactive are those of the source. Unless noted, the call rests on the fitted dose curve; in most records, active means well fitted curve in the direction sought with a large enough effect; inconclusive means small, poorly fitted or top-dose-only effect, or another doubt; inactive means no such curve, though single readings can be large; an effect the other way counts as inactive or inconclusive.
# Assay: Cytotoxicity counterscreen for NFkB agonists and antagonists (AID 624476); further: potency means the concentration at half of the fitted maximal effect; on activity change, negative = cytotoxicity: on the % scale 0 is the no-effect control and ±100 the full control effect
# Conditions: NFkB reporter cell line viability counterscreen; series mostly up to 46.1 µM; activity change, negative = cytotoxicity: at the top concentration
SMILES,"activity change, negative = cytotoxicity",Potency
C[C@@H]1[C@@H](C(=O)C[C@H]2O[C@@H]3O[C@]4(C)CC[C@@H]5[C@H](C)CC[C@@H]([C@H]2C)[C@@]35OO4)O[C@@H]2O[C@]3(C)CC[C@H]4[C@H](C)CC[C@@H]1[C@@]24OO3,-18.5% (inactive),–
COc1cc([C@@H]2c3cc4c(cc3[C@H](O)[C@H]3COC(=O)[C@H]23)OCO4)cc(OC)c1OC,27.9% (inactive),–
Cc1cc2c(C(C)C)c(O)c(O)c(C=O)c2c(O)c1-c1c(C)cc2c(C(C)C)c(O)c(O)c(C=O)c2c1O,–,4.69 µM (active)
CN(C)CCN(C)CCc1ccc(Cl)c(Cl)c1,0.752% (inactive),–
CC1=C2C[C@@H]3[C@@H](CC=C4C[C@@H](O)CC[C@@]43C)[C@@H]2CC[C@]12O[C@H]1C[C@H](C)CN[C@H]1[C@H]2C,-0.7% (inactive),–
Cc1sc2c(c1C)C(c1ccc(Cl)cc1)=N[C@@H](CC(=O)OC(C)(C)C)c1nnc(C)n1-2,-26.9% (inactive),–
O=C(O)C(=O)c1cn(Cc2ccccc2)c2ccc(-c3ccc(OC(F)(F)F)cc3)cc12,–,18.7 µM (active)
CNC(=O)c1ccc(N2C(=S)N(c3ccc(C#N)c(C(F)(F)F)c3)C(=O)C23CCC3)cc1F,-6.66% (inactive),–
CCCCC/C=C\C/C=C\C/C=C\C/C=C\CCCC(=O)NC1CC1,-8.55% (inactive),–
C[C@@H]1[C@@H](CC(C[C@H]2O[C@@H]3O[C@]4(C)CC[C@@H]5[C@H](C)CC[C@@H]([C@H]2C)[C@@]35OO4)C[S+](=O)([O-])c2ccc(COC(=O)N(C)C)cc2)O[C@@H]2O[C@]3(C)CC[C@H]4[C@H](C)CC[C@@H]1[C@@]24OO3 (stereo partly drawn),-20.7% (inactive),–

# Assay: qHTS Assay for Identification of Small Molecule Agonists for NFkB Signaling Pathway. (AID 624478);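 further: compounds tested together with TNF alpha at its EC50 of 10 pM; 0% is about no effect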
# Conditions: NFkB pathway reporter cell assay, agonist mode, cells co-stimulated with 10 pM TNF alpha; series mostly up to 46.1 µM; activation: at the top concentration
# In short: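 ME-180 cervical carcinoma, stable NFkB-RE beta-lactamase reporter; 1000 cells/well, overnight attachment; cpd + TNF alpha 10 pM final, 5 h 37 C; LiveBLAzer 2 h RT; FRET 460/530 nm, ex 405 nm.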
row,SMILES,activation
1,C[C@@H]1[C@@H](C(=O)C[C@H]2O[C@@H]3O[C@]4(C)CC[C@@H]5[C@H](C)CC[C@@H]([C@H]2C)[C@@]35OO4)O[C@@H]2O[C@]3(C)CC[C@H]4[C@H](C)CC[C@@H]1[C@@]24OO3,-0.61% (inactive)
2,CN(C)CCN(C)CCc1ccc(Cl)c(Cl)c1,3.18% (inactive)
3,CC1=C2C[C@@H]3[C@@H](CC=C4C[C@@H](O)CC[C@@]43C)[C@@H]2CC[C@]12O[C@H]1C[C@H](C)CN[C@H]1[C@H]2C,-0.769% (inactive)
4,Cc1sc2c(c1C)C(c1ccc(Cl)cc1)=N[C@@H](CC(=O)OC(C)(C)C)c1nnc(C)n1-2,-2.49% (inactive)
5,O=C(O)C(=O)c1cn(Cc2ccccc2)c2ccc(-c3ccc(OC(F)(F)F)cc3)cc12,-0.168% (inactive)
6,CNC(=O)c1ccc(N2C(=S)N(c3ccc(C#N)c(C(F)(F)F)c3)C(=O)C23CCC3)cc1F,-2.13% (inactive)
7,Cc1cc(SCc2sc(-c3ccc(C(F)(F)F)c(F)c3)nc2C)ccc1OCC(=O)O,-0.251% (inactive)
8,CCCCC/C=C\C/C=C\C/C=C\C/C=C\CCCC(=O)NC1CC1,-0.311% (inactive)
9,C[C@@H]1[C@@H](CC(C[C@H]2O[C@@H]3O[C@]4(C)CC[C@@H]5[C@H](C)CC[C@@H]([C@H]2C)[C@@]35OO4)C[S+](=O)([O-])c2ccc(COC(=O)N(C)C)cc2)O[C@@H]2O[C@]3(C)CC[C@H]4[C@H](C)CC[C@@H]1[C@@]24OO3 (stereo partly drawn),-2.16% (inactive)

# Assay: qHTS Assay for Identification of Small Molecule Antagonists for NFkB Signaling Pathway. (AID 624479; calls by dose curve; further: potency means the concentration at half of the fitted maximal effect; on activity change, negative = inhibition: on the % scale 0 is the no-effect control and ±100 the full control effect)
# Conditions: NFkB pathway reporter cell assay, antagonist mode; series mostly up to 38.3 µM; activity change, negative = inhibition: at the top concentration
SMILES,"activity change, negative = inhibition",Potency
C[C@@H]1[C@@H](C(=O)C[C@H]2O[C@@H]3O[C@]4(C)CC[C@@H]5[C@H](C)CC[C@@H]([C@H]2C)[C@@]35OO4)O[C@@H]2O[C@]3(C)CC[C@H]4[C@H](C)CC[C@@H]1[C@@]24OO3,-12.5% (inactive),–
Cc1cc2c(C(C)C)c(O)c(O)c(C=O)c2c(O)c1-c1c(C)cc2c(C(C)C)c(O)c(O)c(C=O)c2c1O,–,5.95 µM (active)
O=c1c(O)c(-c2ccc(O)c(O)c2)oc2cc(O)cc(O)c12,–,14.9 µM (active)
O=C(O)C(=O)c1cn(Cc2ccccc2)c2ccc(-c3ccc(OC(F)(F)F)cc3)cc12,–,16.8 µM (active)
CO[C@@H](C(=O)N1Cc2[nH]nc(NC(=O)c3ccc(N4CCN(C)CC4)cc3)c2C1)c1ccccc1,–,11.9 µM (active)
CNC(=O)c1ccc(N2C(=S)N(c3ccc(C#N)c(C(F)(F)F)c3)C(=O)C23CCC3)cc1F,-10.1% (inactive),–

# Assay: Cell Proliferation Assay against the TMD8 Cell Line (AID 651645);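 further: cells exposed to compound for 48 h before reading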
# Conditions: TMD8 DLBCL cell line proliferation/viability; at 46.1 µM (top of the series)
# In short: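 Cell viability of the ABC DLBCL line TMD8 is measured by CellTiter-Glo luminescence following a 48-hour incubation with compound. Percent activity uses DMSO as 100% and 9.2 uM bortezomib (final) as 0%.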
row,SMILES,viability (% of control) [%]
1,C[C@@H]1[C@@H](C(=O)C[C@H]2O[C@@H]3O[C@]4(C)CC[C@@H]5[C@H](C)CC[C@@H]([C@H]2C)[C@@]35OO4)O[C@@H]2O[C@]3(C)CC[C@H]4[C@H](C)CC[C@@H]1[C@@]24OO3,6.12
2,CC(C)n1c(C=C[C@H](O)C[C@H](O)CC(=O)O)c(-c2ccc(F)cc2)c2ccccc21,83.4
3,CN(C)CCN(C)CCc1ccc(Cl)c(Cl)c1,74
4,O=c1c(O)c(-c2ccc(O)c(O)c2)oc2cc(O)cc(O)c12,46.1
5,CC1=C2C[C@@H]3[C@@H](CC=C4C[C@@H](O)CC[C@@]43C)[C@@H]2CC[C@]12O[C@H]1C[C@H](C)CN[C@H]1[C@H]2C,62.9
6,Cc1sc2c(c1C)C(c1ccc(Cl)cc1)=N[C@@H](CC(=O)OC(C)(C)C)c1nnc(C)n1-2,2.73
7,O=C(O)C(=O)c1cn(Cc2ccccc2)c2ccc(-c3ccc(OC(F)(F)F)cc3)cc12,75.1
8,CS(=O)c1ccc(-c2nc(-c3ccc(F)cc3)c(-c3ccncc3)[nH]2)cc1 (stereo not drawn),92.2
9,CNC(=O)c1ccc(N2C(=S)N(c3ccc(C#N)c(C(F)(F)F)c3)C(=O)C23CCC3)cc1F,71.2
10,Cc1cc(SCc2sc(-c3ccc(C(F)(F)F)c(F)c3)nc2C)ccc1OCC(=O)O,80.8
11,CCCCC/C=C\C/C=C\C/C=C\C/C=C\CCCC(=O)NC1CC1,86.9
12,C[C@]12CCC(=O)C(O)=C1CC[C@@H]1[C@@H]2CC[C@]2(C)C(=O)CC[C@@H]12,87.8
13,C[C@@H]1[C@@H](CC(C[C@H]2O[C@@H]3O[C@]4(C)CC[C@@H]5[C@H](C)CC[C@@H]([C@H]2C)[C@@]35OO4)C[S+](=O)([O-])c2ccc(COC(=O)N(C)C)cc2)O[C@@H]2O[C@]3(C)CC[C@H]4[C@H](C)CC[C@@H]1[C@@]24OO3 (stereo partly drawn),5.05
